# Among all 5,600 compounds or so, about 150 (2.7%) showed an effect of 50% or more. The list comes from a sample in which strong results are over-represented; it also holds similar structures and randomly drawn compounds.
# Target: T1, Protein deacetylase HDAC6 (Homo sapiens) (UniProt Q9UBN7)
# T1 sequence (whole entry): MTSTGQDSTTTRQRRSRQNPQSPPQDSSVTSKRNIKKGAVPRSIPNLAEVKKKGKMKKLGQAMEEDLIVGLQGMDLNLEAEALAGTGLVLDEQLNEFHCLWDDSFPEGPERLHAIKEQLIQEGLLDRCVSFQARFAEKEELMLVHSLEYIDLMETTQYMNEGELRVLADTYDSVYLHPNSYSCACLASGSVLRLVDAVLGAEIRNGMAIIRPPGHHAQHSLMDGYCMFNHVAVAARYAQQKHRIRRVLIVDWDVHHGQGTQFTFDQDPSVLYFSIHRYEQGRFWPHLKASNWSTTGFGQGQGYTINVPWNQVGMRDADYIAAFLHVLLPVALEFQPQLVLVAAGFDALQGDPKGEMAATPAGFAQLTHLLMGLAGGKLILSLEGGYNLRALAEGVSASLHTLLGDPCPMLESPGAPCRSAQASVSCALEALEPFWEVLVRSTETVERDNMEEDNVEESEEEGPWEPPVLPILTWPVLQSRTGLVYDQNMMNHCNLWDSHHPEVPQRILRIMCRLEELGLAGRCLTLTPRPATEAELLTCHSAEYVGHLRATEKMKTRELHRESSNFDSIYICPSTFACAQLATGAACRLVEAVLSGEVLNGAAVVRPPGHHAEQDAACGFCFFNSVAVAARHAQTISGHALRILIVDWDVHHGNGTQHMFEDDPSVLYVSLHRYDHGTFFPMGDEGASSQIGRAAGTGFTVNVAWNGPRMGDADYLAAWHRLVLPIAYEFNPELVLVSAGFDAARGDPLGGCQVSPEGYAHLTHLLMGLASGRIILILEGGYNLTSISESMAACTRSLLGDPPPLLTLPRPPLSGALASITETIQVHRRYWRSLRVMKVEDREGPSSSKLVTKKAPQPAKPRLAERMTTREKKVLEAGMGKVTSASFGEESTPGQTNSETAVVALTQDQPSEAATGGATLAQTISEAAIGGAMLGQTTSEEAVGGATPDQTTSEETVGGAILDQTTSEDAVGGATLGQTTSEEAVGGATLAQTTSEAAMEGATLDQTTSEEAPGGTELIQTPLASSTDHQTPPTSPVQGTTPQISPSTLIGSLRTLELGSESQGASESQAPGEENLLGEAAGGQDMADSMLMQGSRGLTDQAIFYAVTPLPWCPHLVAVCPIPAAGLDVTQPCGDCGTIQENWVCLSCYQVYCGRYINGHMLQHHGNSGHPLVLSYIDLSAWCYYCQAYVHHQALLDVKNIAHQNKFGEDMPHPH
# Details: at 10 µM
row,Structure (SMILES),inhibition [%]
1,O=C(CN1C(=O)C2(CCCC2)NC[C@H]1c1cc(F)cc(F)c1)Nc1ccc2c(c1)C[C@@]1(C2)C(=O)Nc2ncccc21,-4.92
2,CC(=O)N[C@H](Cc1c[nH]c2ccccc12)C(=O)OCc1cc(C(F)(F)F)cc(C(F)(F)F)c1,-8.38
3,COc1ccc(C[C@@H](C)[C@@H](C)Cc2ccc(OC)c(OC)c2)cc1OC,-2.57
4,COC[C@@H](c1ccc(C(F)(F)F)cc1)N1CCN(C2(C)CCN(C(=O)c3c(C)ncnc3C)CC2)C[C@@H]1C,6.58
5,O=C(CCCCCN1C(=O)c2cccc3cccc(c23)C1=O)NO,98.7
6,O=C(Nc1ccc(S(=O)(=O)Nc2nccs2)cc1)C(c1ccccc1)c1ccccc1,-1.03
7,CCC(CC)Nc1cc(C)nc(Oc2c(C)cc(C)cc2C)c1C,-6.76
8,O=S1(=O)N[C@H]2CCCN2c2ccccc21,-6.18
9,c1ccc2[nH]c(-c3cscn3)nc2c1,84.5
10,Cc1ccc(-c2[nH]nc3c2C(c2cccc(O)c2)N(c2ccc(C(=O)O)cc2)C3=O)cc1 (stereo unspecified),-3.95
11,CCOC(=O)N1c2ccc(C(F)(F)F)cc2[C@@H](N(Cc2cc(C(F)(F)F)cc(C(F)(F)F)c2)C(=O)OC)C[C@H]1CC,-1.4
12,CCN(CC)Cc1ccc(Nc2ccnc3cc(Cl)ccc23)cc1O,0.37
13,O[C@H]1CC[C@H](Nc2ncc3nc(Nc4c(F)cc(F)cc4F)n([C@H]4CCOC4)c3n2)CC1,-4.44
14,O=c1c(O)c(-c2cc(O)c(O)c(O)c2)oc2cc(O)cc(O)c12,6.61
15,COc1ccc(-c2c(C)c(C(=O)NN3CCCCC3)nn2-c2ccc(Cl)cc2Cl)cc1,3.52
16,CN1C(=O)N[C@H](Cc2c[nH]c3c(Cl)cccc23)C1=O,2.4
17,Clc1cccc(C(c2ccc3[nH]cnc3c2)n2ccnc2)c1 (stereo unspecified),0.23
18,O=c1c2ccccc2nc2n1CCCCC2,17.6
19,Cc1ccc2c(N3CCN(CCc4cccc(N5CCNC5=O)c4)CC3)cccc2n1,-3.2
20,COc1ccccc1C(=O)Nc1cc2c(cc1N1CCCC1)n(C)c(=O)n2C,-4.48
21,Cc1c(-c2ccc(-c3ccccc3F)cc2)nc2ccc(F)cc2c1C(=O)O,-2.53
